“And” between values parts separate entries of the source, which are not always exact repeats. Identical values can stand only once. Inconclusive results are not listed. The source holds several records for some structures; these can differ, active in one and inactive in another. The source made the active and inactive calls. Rule for the calls: active = hit-call score of the fitted dose curve at least 0.9, where 1 is the maximum; inconclusive = response in the unintended direction; inactive = score below 0.9.
Assays:
[1] = target: Estrogen receptor beta (Homo sapiens) (UniProt Q92731); assay: ATG_hERb_XSP1: Attagene TRANS-FACTORIAL Multi-Species (XSP1) HepG2 Assay for human Estrogen Receptor (ESR2) (AID 2283788)
Chain of Estrogen receptor beta (Homo sapiens) (Q92731 whole entry, looked up, the tested form may be a part): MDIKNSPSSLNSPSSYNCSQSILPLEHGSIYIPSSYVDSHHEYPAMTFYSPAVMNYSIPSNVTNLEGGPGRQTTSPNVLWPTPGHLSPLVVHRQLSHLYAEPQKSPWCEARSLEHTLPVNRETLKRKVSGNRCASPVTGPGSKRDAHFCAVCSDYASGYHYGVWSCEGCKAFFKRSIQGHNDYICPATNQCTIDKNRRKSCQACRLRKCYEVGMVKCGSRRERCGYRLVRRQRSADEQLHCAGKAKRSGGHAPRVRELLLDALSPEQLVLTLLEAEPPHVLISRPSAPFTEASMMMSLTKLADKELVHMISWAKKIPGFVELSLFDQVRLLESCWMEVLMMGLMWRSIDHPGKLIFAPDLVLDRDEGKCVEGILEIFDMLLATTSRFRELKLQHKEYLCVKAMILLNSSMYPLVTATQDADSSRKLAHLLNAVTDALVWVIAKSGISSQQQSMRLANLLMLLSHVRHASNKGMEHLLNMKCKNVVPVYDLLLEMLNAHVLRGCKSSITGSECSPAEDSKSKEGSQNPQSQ
How it was run: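 Multiplexed trans-activation in transfected HepG2: ERβ-Gal4 reporter transcripts after 24 h treatment, detected by RT-PCR plus capillary electrophoresis.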

[2] = target: GAL4 Transcription Factor (Internal Marker), GAL4 (gene 855828) (UniProt P04386); assay: ATG_GAL4_XSP1: Attagene TRANS-FACTORIAL Multi-Species (XSP1) HepG2 Assay for GAL4 Transcription Factor (Internal Marker) (AID 2283789)
Chain of GAL4 Transcription Factor (Internal Marker), GAL4 (gene 855828) (P04386 whole entry, looked up, the tested form may be a part): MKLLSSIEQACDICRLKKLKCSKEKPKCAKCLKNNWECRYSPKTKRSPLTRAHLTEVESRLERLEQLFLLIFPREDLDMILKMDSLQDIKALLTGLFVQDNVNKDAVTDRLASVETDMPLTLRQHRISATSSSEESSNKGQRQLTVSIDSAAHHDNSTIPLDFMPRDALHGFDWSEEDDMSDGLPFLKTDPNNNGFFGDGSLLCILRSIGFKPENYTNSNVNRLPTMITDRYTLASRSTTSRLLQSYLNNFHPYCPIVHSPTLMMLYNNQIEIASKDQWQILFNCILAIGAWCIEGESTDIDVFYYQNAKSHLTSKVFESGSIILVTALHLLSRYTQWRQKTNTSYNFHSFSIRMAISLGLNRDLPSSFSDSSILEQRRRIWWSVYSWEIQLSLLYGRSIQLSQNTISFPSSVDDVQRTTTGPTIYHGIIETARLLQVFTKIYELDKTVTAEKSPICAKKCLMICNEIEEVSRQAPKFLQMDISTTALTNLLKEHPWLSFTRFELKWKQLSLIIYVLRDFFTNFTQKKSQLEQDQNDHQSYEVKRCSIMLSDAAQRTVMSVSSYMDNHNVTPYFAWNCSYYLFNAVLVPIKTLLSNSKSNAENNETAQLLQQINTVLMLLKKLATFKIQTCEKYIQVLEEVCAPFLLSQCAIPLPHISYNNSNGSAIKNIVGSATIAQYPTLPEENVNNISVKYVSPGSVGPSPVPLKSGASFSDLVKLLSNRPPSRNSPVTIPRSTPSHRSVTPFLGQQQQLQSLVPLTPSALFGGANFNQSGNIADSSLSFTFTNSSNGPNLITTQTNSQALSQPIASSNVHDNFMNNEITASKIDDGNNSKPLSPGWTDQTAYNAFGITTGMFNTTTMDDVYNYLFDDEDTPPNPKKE
How it was run: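 This background-control endpoint measures GAL4-driven reporter mRNA via RT-PCR and capillary electrophoresis of labelled fragments. Transiently transfected HepG2 cells were treated 24 h, with 3 nM 6-alpha-fluorotestosterone included, and gain-of-signal was fitted against DMSO.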

[3] = ATG_M_06_XSP1: Attagene TRANS-FACTORIAL Multi-Species (XSP1) HepG2 Assay for M06 Transcription Factor (Internal Marker) (AID 2283790)
How it was run: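 This background-control readout tracks M06 reporter mRNA, measured by RT-PCR and capillary electrophoresis. HepG2 cells transiently carrying the GAL4-UAS reporter panel were dosed for 24 h with 3 nM 6-alpha-fluorotestosterone added for partial AR stimulation; increases were scored relative to DMSO.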

[4] = ATG_M_61_XSP1: Attagene TRANS-FACTORIAL Multi-Species (XSP1) HepG2 Assay for M61 Transcription Factor (Internal Marker) (AID 2283797)
How it was run: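 Background-control readout: reporter transcripts measured by RT-PCR and capillary electrophoresis 24 h after dosing transiently transfected HepG2 multi-reporter cells, with 3 nM 6-alpha-fluorotestosterone present. Fitted in the positive direction relative to DMSO.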

[5] = target: mouse Peroxisome Proliferator-activated Receptor gamma (PPARg), Pparg (gene 19016) (UniProt P37238); assay: ATG_mPPARg_XSP1: Attagene TRANS-FACTORIAL Multi-Species (XSP1) HepG2 Assay for mouse Peroxisome Proliferator-activated Receptor gamma (PPARg) (AID 2283802)
How it was run: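 Readout is reporter mRNA induction, measured by RT-PCR with 6-FAM labelling, HpaI digestion and capillary electrophoresis, 24 h post-dose relative to DMSO. Transient multi-reporter transfection of human HepG2 with mouse PPARg–GAL4 fusion; 3 nM 6-alpha-fluorotestosterone included.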

[6] = target: Nuclear receptor subfamily 1 group I member 2 (Mus musculus) (UniProt O54915); assay: ATG_mPXR_XSP1: Attagene TRANS-FACTORIAL Multi-Species (XSP1) HepG2 Assay for mouse Pregnane X Receptor (PXR) (AID 2283803)
Chain of Nuclear receptor subfamily 1 group I member 2 (Mus musculus) (O54915 whole entry, looked up, the tested form may be a part): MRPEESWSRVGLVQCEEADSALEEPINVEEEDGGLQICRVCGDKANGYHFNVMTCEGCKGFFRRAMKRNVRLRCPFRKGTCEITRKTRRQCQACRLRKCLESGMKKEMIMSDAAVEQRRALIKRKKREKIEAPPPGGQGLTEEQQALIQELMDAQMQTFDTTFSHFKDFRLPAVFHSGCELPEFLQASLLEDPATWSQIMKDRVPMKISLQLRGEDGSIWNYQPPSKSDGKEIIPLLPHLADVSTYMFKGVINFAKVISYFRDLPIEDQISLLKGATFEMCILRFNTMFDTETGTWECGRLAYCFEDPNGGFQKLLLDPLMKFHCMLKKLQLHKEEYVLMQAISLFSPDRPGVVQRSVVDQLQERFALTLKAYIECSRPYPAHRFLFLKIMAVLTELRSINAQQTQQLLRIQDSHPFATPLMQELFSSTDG
How it was run: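 Transiently transfected HepG2 cells expressing a receptor-Gal4 chimera drive a GAL4-UAS reporter; 3 nM 6-alpha-fluorotestosterone included. Reporter mRNA read 24 h post-dose by RT-PCR and capillary electrophoresis; gain of signal relative to DMSO.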

[7] = target: frog Thyroid hormone Receptor alpha (TRa), thra-a (gene 397942) (UniProt P15204); assay: ATG_frTRa_XSP1: Attagene TRANS-FACTORIAL Multi-Species (XSP1) HepG2 Assay for frog Thyroid hormone Receptor alpha (TRa) (AID 2283804)
Chain of frog Thyroid hormone Receptor alpha (TRa), thra-a (gene 397942) (P15204 whole entry, looked up, the tested form may be a part): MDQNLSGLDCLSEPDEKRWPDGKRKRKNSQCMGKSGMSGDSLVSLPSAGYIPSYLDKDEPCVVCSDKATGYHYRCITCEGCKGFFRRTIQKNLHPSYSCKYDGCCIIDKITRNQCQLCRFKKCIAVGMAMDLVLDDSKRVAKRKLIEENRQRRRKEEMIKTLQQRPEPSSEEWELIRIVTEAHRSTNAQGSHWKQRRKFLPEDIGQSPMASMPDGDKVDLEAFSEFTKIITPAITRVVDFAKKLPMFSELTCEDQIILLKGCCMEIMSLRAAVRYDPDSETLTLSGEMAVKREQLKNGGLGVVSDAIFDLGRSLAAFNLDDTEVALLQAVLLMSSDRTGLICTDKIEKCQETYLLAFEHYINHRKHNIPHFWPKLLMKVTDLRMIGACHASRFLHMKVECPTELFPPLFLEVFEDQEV
How it was run: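 Reporter transcript induction, measured by RT-PCR with 6-FAM labelling and capillary electrophoresis, 24 hr after dosing transiently transfected HepG2 cells expressing a frog TRa-GAL4 fusion; medium contained 3 nM 6-alpha-fluorotestosterone; increase over DMSO scored.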

[8] = target: human Thyroid hormone Receptor alpha (TRa), THRA (gene 7067) (UniProt P10827); assay: ATG_hTRa_XSP1: Attagene TRANS-FACTORIAL Multi-Species (XSP1) HepG2 Assay for human Thyroid hormone Receptor alpha (TRa) (AID 2283805)
How it was run: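 Reporter transcripts from the human TRa-Gal4 TRANS unit quantified by RT-PCR, fluorescent labeling and capillary electrophoresis after 24 hours of chemical exposure in transfected HepG2 cells; medium contains 3 nM 6-alpha-fluorotestosterone. Positive direction fit against DMSO.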

[9] = tested on: turtle Thyroid Hormone Receptor, alpha (TRa), gene 101949057; assay: ATG_trTRa_XSP1: Attagene TRANS-FACTORIAL Multi-Species (XSP1) HepG2 Assay for turtle Thyroid Hormone Receptor, alpha (TRa) (AID 2283806)
How it was run: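 After 24 h chemical exposure, reporter transcripts were measured by RT-PCR with fluorescent primer extension, HpaI digestion and capillary electrophoresis. Cells were transiently transfected HepG2 expressing exogenous NR-Gal4 chimeras; medium contained 3 nM 6-alpha-fluorotestosterone; fitted upward relative to DMSO.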

[10] = target: zebrafish Thyroid Hormone Receptor alpha (TRa), thraa (gene 30670) (UniProt Q98867); assay: ATG_zfTRa_XSP1: Attagene TRANS-FACTORIAL Multi-Species (XSP1) HepG2 Assay for zebrafish Thyroid Hormone Receptor alpha (TRa) (AID 2283807)
Chain of zebrafish Thyroid Hormone Receptor alpha (TRa), thraa (gene 30670) (Q98867 whole entry, looked up, the tested form may be a part): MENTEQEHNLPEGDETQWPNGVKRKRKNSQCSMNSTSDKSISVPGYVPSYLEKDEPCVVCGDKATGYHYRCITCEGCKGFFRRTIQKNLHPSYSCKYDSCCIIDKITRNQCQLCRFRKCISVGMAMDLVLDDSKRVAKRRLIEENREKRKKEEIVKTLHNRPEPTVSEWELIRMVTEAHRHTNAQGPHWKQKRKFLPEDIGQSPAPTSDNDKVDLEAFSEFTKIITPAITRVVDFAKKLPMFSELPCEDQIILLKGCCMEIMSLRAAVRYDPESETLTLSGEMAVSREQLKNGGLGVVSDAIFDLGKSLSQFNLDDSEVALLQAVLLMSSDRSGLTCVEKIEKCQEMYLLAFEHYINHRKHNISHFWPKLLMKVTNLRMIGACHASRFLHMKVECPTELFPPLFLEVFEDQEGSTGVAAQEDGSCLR
How it was run: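 Reporter transcripts driven by a chimeric zebrafish TRa–Gal4 protein were measured by RT-PCR with fluorescent labelling and capillary electrophoresis. These came from transiently transfected HepG2 cells after 24 h chemical exposure, with 3 nM 6-alpha-fluorotestosterone added; baseline was DMSO.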

[11] = target: human Thyroid hormone Receptor beta (TRb), THRB (gene 7068) (UniProt P10828); assay: ATG_hTRb_XSP1: Attagene TRANS-FACTORIAL Multi-Species (XSP1) HepG2 Assay for human Thyroid hormone Receptor beta (TRb) (AID 2283808)
Chain of human Thyroid hormone Receptor beta (TRb), THRB (gene 7068) (P10828 whole entry, looked up, the tested form may be a part): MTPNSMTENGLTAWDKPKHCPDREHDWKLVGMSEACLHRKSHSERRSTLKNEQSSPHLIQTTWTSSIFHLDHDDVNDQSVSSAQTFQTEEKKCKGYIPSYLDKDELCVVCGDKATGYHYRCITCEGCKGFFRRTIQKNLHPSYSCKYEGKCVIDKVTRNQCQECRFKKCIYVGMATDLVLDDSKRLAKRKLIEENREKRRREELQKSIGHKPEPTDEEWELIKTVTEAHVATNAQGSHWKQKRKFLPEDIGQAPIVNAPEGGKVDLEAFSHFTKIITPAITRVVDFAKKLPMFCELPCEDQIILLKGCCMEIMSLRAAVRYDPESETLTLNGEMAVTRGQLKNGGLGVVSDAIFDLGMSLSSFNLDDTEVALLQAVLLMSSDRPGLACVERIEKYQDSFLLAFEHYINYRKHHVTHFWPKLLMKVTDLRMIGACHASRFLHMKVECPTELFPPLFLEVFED
How it was run: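 Readout is reporter mRNA induction measured by RT-PCR, fluorescent labelling and capillary electrophoresis, fitted upward relative to DMSO. Transiently transfected human HepG2 cells expressing NR-Gal4 chimeras were dosed for 24 h, medium containing 3 nM 6-alpha-fluorotestosterone.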

[12] = target: zebrafish Thyroid Hormone Receptor beta (TRb), thrb (gene 30607) (UniProt Q9PVE4); assay: ATG_zfTRb_XSP1: Attagene TRANS-FACTORIAL Multi-Species (XSP1) HepG2 Assay for zebrafish Thyroid Hormone Receptor beta (TRb) (AID 2283809)
Chain of zebrafish Thyroid Hormone Receptor beta (TRb), thrb (gene 30607) (Q9PVE4 whole entry, looked up, the tested form may be a part): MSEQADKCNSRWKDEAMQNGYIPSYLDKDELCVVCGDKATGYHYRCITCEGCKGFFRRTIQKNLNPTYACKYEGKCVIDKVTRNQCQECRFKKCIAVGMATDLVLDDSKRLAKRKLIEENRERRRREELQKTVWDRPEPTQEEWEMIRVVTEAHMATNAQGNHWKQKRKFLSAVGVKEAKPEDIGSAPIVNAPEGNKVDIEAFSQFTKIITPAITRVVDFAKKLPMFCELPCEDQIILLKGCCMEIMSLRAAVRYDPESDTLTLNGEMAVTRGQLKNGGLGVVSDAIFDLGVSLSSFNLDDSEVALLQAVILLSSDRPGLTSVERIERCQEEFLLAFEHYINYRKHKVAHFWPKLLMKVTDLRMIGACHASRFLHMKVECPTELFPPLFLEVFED
How it was run: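 HepG2 cells transiently transfected with multiplexed GAL4-UAS reporter units expressing chimeric zebrafish TRb–Gal4. Dosed 24 h with 3 nM 6-alpha-fluorotestosterone present; reporter mRNA measured by RT-PCR, HpaI digestion and capillary electrophoresis; gain of signal versus DMSO.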

[13] = ATG_XTT_Cytotoxicity_XSP1: Cytotoxicity Assessment in the Attagene TRANS-FACTORIAL Multi-Species (XSP1) HepG2 Assay (AID 2283810)
How it was run: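 XTT viability readout taken at 24 hours post-dosing in HepG2 liver cells co-treated with 3 nM 6-alpha-fluorotestosterone. Signal loss relative to DMSO controls reflects cytotoxicity.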

[14] = ATG_M_06_XSP2: Attagene TRANS-FACTORIAL Multi-Species (XSP2) HepG2 Assay for M06 Transcription Factor (Internal Marker) (AID 2283811);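 note: hits are increases in signal above the DMSO baseline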
How it was run: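 Cells of the human liver line HepG2 carried transfected reporter transcription units and were treated for 24 h. Induced reporter transcripts were detected by fluorescence after RT-PCR and capillary electrophoresis, with activity fitted in the gain direction against DMSO.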

[15] = tested on: turtle Estrogen Receptor (ERa), gene 101933533; assay: ATG_trERa_XSP2: Attagene TRANS-FACTORIAL Multi-Species (XSP2) HepG2 Assay for turtle Estrogen Receptor (ERa) (AID 2283812);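 note: actives raise reporter signal above DMSO so AC50 reflects agonist activity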
How it was run: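 Readout is reporter mRNA quantified by RT-PCR with capillary electrophoresis after 24 h compound exposure, increase relative to DMSO. Uses transiently transfected human HepG2 liver cells carrying a chimeric turtle ERa-Gal4 receptor driving GAL4-UAS reporters.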

[16] = target: Estrogen receptor beta (Homo sapiens) (UniProt Q92731); assay: ATG_hERb_XSP2: Attagene TRANS-FACTORIAL Multi-Species (XSP2) HepG2 Assay for human Estrogen Receptor (ERb) (AID 2283813);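 note: actives raise reporter mRNA above DMSO so AC50 reflects agonist induction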
How it was run: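 Transient TRANS reporter system in HepG2: after 24 h of chemical, RNA is reverse-transcribed, reporter cDNA amplified, FAM-labelled and sized by capillary electrophoresis. Induction of the human ERb-Gal4 reporter is measured relative to DMSO.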

[17] = target: GAL4 Transcription Factor (Internal Marker), GAL4 (gene 855828) (UniProt P04386); assay: ATG_GAL4_XSP2: Attagene TRANS-FACTORIAL Multi-Species (XSP2) HepG2 Assay for GAL4 Transcription Factor (Internal Marker) (AID 2283814);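 note: GAL4 reporter mRNA background control in MRTU transfected cells not a receptor target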
How it was run: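 Background-control readout: gain-of-signal fitted against DMSO. After 24 h exposure of transfected HepG2 (MRTU, GAL4-UAS reporters; 3 nM 6-alpha-fluorotestosterone, 1.5 nM norgestrel present), transcripts quantified by RT-PCR and capillary electrophoresis fluorescence.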

[18] = target: zebrafish Estrogen Receptor (ER1), esr1 (gene 259252) (UniProt P57717); assay: ATG_zfER1_XSP2: Attagene TRANS-FACTORIAL Multi-Species (XSP2) HepG2 Assay for zebrafish Estrogen Receptor (ER1) (AID 2283816)
Chain of zebrafish Estrogen Receptor (ER1), esr1 (gene 259252) (P57717 whole entry, looked up, the tested form may be a part): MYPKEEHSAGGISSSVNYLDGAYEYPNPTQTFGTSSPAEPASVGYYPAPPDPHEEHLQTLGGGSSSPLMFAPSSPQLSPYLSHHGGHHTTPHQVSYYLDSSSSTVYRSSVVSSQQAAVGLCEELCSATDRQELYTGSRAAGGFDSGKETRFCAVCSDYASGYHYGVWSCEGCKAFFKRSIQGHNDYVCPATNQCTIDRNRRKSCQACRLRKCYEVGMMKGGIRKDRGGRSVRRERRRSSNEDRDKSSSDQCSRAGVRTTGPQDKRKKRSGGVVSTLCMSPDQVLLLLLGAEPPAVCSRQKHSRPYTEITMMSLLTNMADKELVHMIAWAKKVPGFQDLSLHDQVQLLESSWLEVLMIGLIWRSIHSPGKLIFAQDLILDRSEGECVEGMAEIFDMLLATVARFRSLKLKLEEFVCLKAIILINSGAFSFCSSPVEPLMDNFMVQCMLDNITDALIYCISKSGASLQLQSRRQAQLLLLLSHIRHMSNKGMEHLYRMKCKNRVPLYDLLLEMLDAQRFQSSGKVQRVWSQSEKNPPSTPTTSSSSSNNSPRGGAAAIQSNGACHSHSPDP
How it was run: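 After 24 h compound exposure, RNA from transfected HepG2 cells was reverse-transcribed and reporter transcripts resolved by capillary electrophoresis. The TRANS format reads exogenous zebrafish ER1-Gal4 chimera activity on GAL4-UAS elements; gain of signal against DMSO.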

[19] = target: chicken Estrogen Receptor (ERa), ESR1 (gene 396099) (UniProt P06212); assay: ATG_chERa_XSP2: Attagene TRANS-FACTORIAL Multi-Species (XSP2) HepG2 Assay for chicken Estrogen Receptor (ERa) (AID 2283817);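 note: actives raise reporter signal above DMSO so AC50 reflects ER activation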
Chain of chicken Estrogen Receptor (ERa), ESR1 (gene 396099) (P06212 whole entry, looked up, the tested form may be a part): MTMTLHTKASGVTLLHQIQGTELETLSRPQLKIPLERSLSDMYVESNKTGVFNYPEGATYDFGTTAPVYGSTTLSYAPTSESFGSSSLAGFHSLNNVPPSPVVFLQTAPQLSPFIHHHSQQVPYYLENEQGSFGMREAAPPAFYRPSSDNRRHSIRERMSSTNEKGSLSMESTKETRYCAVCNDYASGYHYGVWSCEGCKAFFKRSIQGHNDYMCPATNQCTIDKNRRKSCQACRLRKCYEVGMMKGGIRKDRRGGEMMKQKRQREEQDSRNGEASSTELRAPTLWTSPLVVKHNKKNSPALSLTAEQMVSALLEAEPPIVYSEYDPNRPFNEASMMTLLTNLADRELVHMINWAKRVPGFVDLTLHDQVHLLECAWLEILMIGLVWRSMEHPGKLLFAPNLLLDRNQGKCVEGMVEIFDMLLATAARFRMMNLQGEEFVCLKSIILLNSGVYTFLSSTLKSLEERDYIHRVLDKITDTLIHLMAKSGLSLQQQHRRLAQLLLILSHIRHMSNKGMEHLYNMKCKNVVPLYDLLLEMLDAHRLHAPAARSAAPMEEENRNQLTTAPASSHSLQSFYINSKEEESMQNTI
How it was run: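 Exogenous chicken ERa-Gal4 chimera activity was assessed in transfected human liver HepG2 cells after 24 h of treatment. Induced reporter mRNA was quantified fluorescently by capillary electrophoresis, with DMSO as baseline.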

[20] = tested on: zebrafish Estrogen Receptor (ER2a), gene 317734; assay: ATG_zfER2a_XSP2: Attagene TRANS-FACTORIAL Multi-Species (XSP2) HepG2 Assay for zebrafish Estrogen Receptor (ER2a) (AID 2283818);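 note: hits raise reporter mRNA so AC50 reflects activation of zebrafish ER2a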
How it was run: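 Multiplexed trans-reporter readout: RT-PCR then capillary electrophoresis of reporter transcripts after 24 h compound treatment. Human HepG2 carries transfected zebrafish ER2a-Gal4 chimera; 3 nM 6-alpha-fluorotestosterone plus 1.5 nM norgestrel present. Induction scored against DMSO.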

For `O=C(c1ccc(O)cc1)c1ccc(O)cc1O`, which AC50 [1] is on record?
Its AC50 is 0.531 µM (active).

What about the outcome [2] of the same molecule?
Its outcome is “inactive”.

And the outcome [3]?
Its outcome is “inactive”.

What about the outcome [4] of the same molecule?
Its outcome is “inactive”.

And the outcome [5]?
The outcome was “inactive”.

What about the outcome [6] of the same molecule?
The outcome was “inactive”.

And the outcome [7]?
Its outcome is “inactive”.

What about the outcome [8] of the same molecule?
The outcome was “inactive”.

What about the outcome [9] of the same molecule?
The outcome was “inactive”.

What about the outcome [10] of the same molecule?
Its outcome is “inactive”.

What about the outcome [11] of the same molecule?
Its outcome is “inactive”.

What about the outcome [12] of the same molecule?
The outcome was “inactive”.

And the outcome [13]?
The outcome was “inactive”.

And the outcome [14]?
The outcome was “inactive”.

What about the AC50 [15] of the same molecule?
Its AC50 is 3.24 µM (active).

And the AC50 [16]?
Its AC50 is 1.6 µM (active).

What about the outcome [17] of the same molecule?
The outcome was “inactive”.

What about the AC50 [18] of the same molecule?
The AC50 was 4.75 µM (active).

And the AC50 [19]?
Its AC50 is 3.03 µM (active).

And the AC50 [20]?
The AC50 was 2.27 µM (active).

For `COC(=O)c1c(C)cc(O)c(C)c1O`, which outcome [14] is on record?
Its outcome is “inactive”.

What about the AC50 [15] of the same molecule?
The AC50 was 8.55 µM (active) and 31.2 µM (active).

And the AC50 [16]?
Its AC50 is 8.13 µM (active) and 12.3 µM (active).

And the outcome [17]?
Its outcome is “inactive”.

And the AC50 [18]?
The AC50 was 27.5 µM (active).

And the outcome [18]?
Its outcome is “inactive”.

What about the AC50 [19] of the same molecule?
The AC50 was 19.8 µM (active) and 28.8 µM (active).

And the AC50 [20]?
Its AC50 is 7.57 µM (active) and 27.3 µM (active).
